High-throughput results as filed in PubChem.
IDE exosite FP: exo-site inhibitors of human IDE, primary screen, biochemical, fluorescence anisotropy, probe displacement | Insulin-degrading enzyme (Homo sapiens), P14735 | purified IDE, FL-6b probe fluorescence polarization; stronger effect = lower value | z-score at 20 µM | hit rate 6.3% among 17,000 | AID 1259349, 2017;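 active means z-score of -3 or lower, meaning strong loss of probe binding signal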;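 further: His-tagged human IDE residues 42-1019 made in E. coli with 30 nM FL-6b probe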
Target sequence (P14735 42-1019 limits assumed): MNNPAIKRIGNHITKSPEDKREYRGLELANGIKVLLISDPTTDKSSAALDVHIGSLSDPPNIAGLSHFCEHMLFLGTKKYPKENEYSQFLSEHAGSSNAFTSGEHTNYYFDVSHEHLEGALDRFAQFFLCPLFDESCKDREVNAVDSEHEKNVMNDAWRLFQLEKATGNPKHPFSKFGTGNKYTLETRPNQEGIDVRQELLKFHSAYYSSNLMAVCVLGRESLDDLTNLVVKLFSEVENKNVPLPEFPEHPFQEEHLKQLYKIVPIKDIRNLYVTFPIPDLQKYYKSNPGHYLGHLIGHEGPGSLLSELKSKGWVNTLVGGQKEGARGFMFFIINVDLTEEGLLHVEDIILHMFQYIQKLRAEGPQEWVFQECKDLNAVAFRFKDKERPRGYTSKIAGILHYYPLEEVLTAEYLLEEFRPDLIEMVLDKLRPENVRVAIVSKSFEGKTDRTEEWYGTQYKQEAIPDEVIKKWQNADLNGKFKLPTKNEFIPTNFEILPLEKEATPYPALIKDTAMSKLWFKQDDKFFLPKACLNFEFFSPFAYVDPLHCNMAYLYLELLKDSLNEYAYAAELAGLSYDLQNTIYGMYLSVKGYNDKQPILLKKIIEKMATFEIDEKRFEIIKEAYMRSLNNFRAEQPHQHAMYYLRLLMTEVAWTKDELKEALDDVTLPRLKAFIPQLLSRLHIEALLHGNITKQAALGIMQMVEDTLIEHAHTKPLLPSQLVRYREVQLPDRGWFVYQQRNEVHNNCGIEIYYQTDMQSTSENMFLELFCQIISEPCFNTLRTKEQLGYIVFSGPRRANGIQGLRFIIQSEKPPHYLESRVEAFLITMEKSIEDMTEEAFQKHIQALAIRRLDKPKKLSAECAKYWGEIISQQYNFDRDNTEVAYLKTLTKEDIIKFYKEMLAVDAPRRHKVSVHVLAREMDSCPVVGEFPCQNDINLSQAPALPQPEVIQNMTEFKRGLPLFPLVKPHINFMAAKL
Numbers without * were called inactive. The entries come from a sample that favours hits as a whole.

For COCC#Cc1ccc([C@@H]2[C@H](CO)N3CCCCN(C(=O)COC)C[C@@H]23)cc1 the results were IDE exosite FP 1.8.
Screening CS(=O)(=O)N1CCCCN2[C@@H](CO)[C@H](c3ccc(C#Cc4ccccn4)cc3)[C@@H]2C1 returned IDE exosite FP -3.9*.
C[C@@H]1CN([C@H](C)CO)C(=O)c2cc(NS(=O)(=O)c3cn(C)cn3)ccc2O[C@@H]1CN(C)S(=O)(=O)c1ccc(F)cc1 was read as IDE exosite FP 0.72.
`CN(C)C(=O)c1ccc(-c2ccc([C@@H]3[C@@H](CO)N(C(=O)Cc4ccccn4)[C@H]3C#N)cc2)cc1` gave IDE exosite FP 0.87.
`CC(C)NC(=O)N1CCCCN2[C@@H](CO)[C@H](c3ccc(Br)cc3)[C@@H]2C1` gave IDE exosite FP 2.7.
Screening O=C(c1ccc(F)cc1)N1CC(=O)N2[C@H](C1)[C@H](c1ccc(C3=CCCC3)cc1)[C@@H]2CO returned IDE exosite FP 5.7.
`O=C(c1ccc(F)cc1)N1CC(=O)N2[C@H](C1)[C@@H](c1ccc(-c3cccnc3)cc1)[C@@H]2CO` gave IDE exosite FP 2.2.
Screening COc1ccc(NC(=O)Nc2ccc3c(c2)[C@@H]2C[C@@H](CC(=O)NCC(F)(F)F)O[C@@H](CO)[C@@H]2O3)cc1 returned IDE exosite FP 0.12.
COc1ccccc1-c1ccccc1[C@H]1[C@@H](CO)N(C(=O)CN(C)C)[C@H]1C#N was read as IDE exosite FP 0.75.
O=C(c1ccncc1)N1CC(=O)N2[C@H](CO)[C@H](c3ccc(-c4ccccc4F)cc3)[C@H]2C1 was read as IDE exosite FP -4.8*.
Screening O=C(C1CCOCC1)N1CC(=O)N2[C@@H](CO)[C@H](c3ccc(C4=CCCC4)cc3)[C@@H]2C1 returned IDE exosite FP 1.1.
For N#Cc1cccc(-c2ccc([C@@H]3[C@@H](CO)N4CCCCN(Cc5ccccc5F)C[C@@H]34)cc2)c1 the results were IDE exosite FP 1.1.
Screening CC(C)[C@H]1COCc2cn(nn2)CCC[C@H](C)C(=O)N1 returned IDE exosite FP 1.9.
O=C(c1ccc(F)cc1)N1CC(=O)N2[C@H](CO)[C@H](c3ccc(-c4cccnc4)cc3)[C@@H]2C1 was read as IDE exosite FP 0.16.
Screening Cc1cccc(-c2ccc([C@@H]3[C@H]4CN(C(=O)c5cnccn5)CC(=O)N4[C@H]3CO)cc2)c1 returned IDE exosite FP -16*.
For CO[C@H](CN(C)Cc1cc(F)ccc1F)[C@@H](C)CN([C@H](C)CO)S(=O)(=O)c1ccc(C)cc1 the results were IDE exosite FP 0.31.
O=C1CNC[C@H]2[C@@H](c3ccc(C#CC4CCCC4)cc3)[C@H](CO)N12 was read as IDE exosite FP 4.1.
For CCN(C[C@H]1[C@@H](c2ccccc2)[C@H](CO)N1C(C)=O)C(=O)c1ccccn1 the results were IDE exosite FP 1.1.
`O=C(Nc1ccccc1Cl)N1[C@@H]2CNC[C@H]1C2c1ccc(-c2ccccc2)cc1` (stereo partly drawn) gave IDE exosite FP 1.2.
`Cc1ccccc1-c1ccc([C@H]2[C@@H](CO)N3CCCCN(C(=O)Nc4ccc(F)cc4)C[C@@H]23)cc1` gave IDE exosite FP -1.6.
Screening O=C(NC1CCCC1)N1CC(=O)N2[C@@H](CO)[C@H](c3ccc(-c4cccnc4)cc3)[C@@H]2C1 returned IDE exosite FP -4.9*.
For COc1cccc(C#Cc2ccc([C@H]3[C@H](CO)N4C(=O)CN(C(=O)Cc5ccccc5)C[C@@H]34)cc2)c1 the results were IDE exosite FP -0.11.
COc1ccccc1-c1ccc([C@H]2[C@@H](CO)N(C(=O)c3cccc(F)c3)[C@H]2C#N)cc1 was read as IDE exosite FP -4.2*.
COc1cccc(-c2ccccc2[C@H]2[C@@H](C#N)N(C(=O)Cc3ccccc3)[C@@H]2CO)c1 was read as IDE exosite FP -1.6.
Screening O=C(C[C@@H]1CC[C@H]2[C@@H](COC[C@@H](O)CN2C(=O)Nc2ccc(F)cc2)O1)NC1CCC1 returned IDE exosite FP -0.26.
`O=C(C1CC1)N1CC(=O)N2[C@H](CO)[C@@H](c3ccc(C#CC4CCCC4)cc3)[C@@H]2C1` gave IDE exosite FP 1.2.
Screening COc1ccc2c3c(n(C)c2c1)[C@H](CO)N(C(=O)CN(C)C)CC31CN(Cc2nccs2)C1 returned IDE exosite FP -1.8.
Screening CCCNC(=O)N1[C@H](C#N)[C@@H](c2ccc(-c3cccc(OC)c3)cc2)[C@H]1CO returned IDE exosite FP -1.3.
`CC(C)C#Cc1ccc([C@@H]2[C@H](CO)N3C(=O)CN(C(=O)C4CCCCC4)C[C@@H]23)cc1` gave IDE exosite FP 1.8.
For Cc1ccccc1-c1ccc([C@@H]2[C@@H](CO)N3C(=O)CN(C(=O)Cc4ccccn4)C[C@@H]23)cc1 the results were IDE exosite FP -20*.
For O=C(NCc1ccc(F)cc1)[C@H]1[C@H](CO)[C@H]2Cn3c(cccc3=O)[C@H]2N1C(=O)c1cccnc1 the results were IDE exosite FP -0.14.
`C/C=C/c1ccc([C@@H]2[C@@H](CO)N(Cc3nccs3)C23CN(CC2CCCC2)C3)cc1` gave IDE exosite FP 0.73.
Screening COc1cccc(C#Cc2ccc([C@H]3[C@H]4CN(S(=O)(=O)c5ccccc5C)CC(=O)N4[C@H]3CO)cc2)c1 returned IDE exosite FP -1.4.
Screening Cc1ccc(-c2ccc([C@@H]3[C@H]4CN(C(=O)c5cccnc5)CC(=O)N4[C@H]3CO)cc2)cc1 returned IDE exosite FP -3.6*.
Screening COc1cccc(C#Cc2ccc([C@H]3[C@@H](CO)N(C(=O)C4CCCCC4)[C@H]3C#N)cc2)c1 returned IDE exosite FP 6.2.
`COCCNC(=O)C[C@H]1CC[C@H]2[C@@H](COC[C@@H](O)CN2S(=O)(=O)c2ccccc2F)O1` gave IDE exosite FP -0.22.
Screening CN1CCCCN2[C@H](CO)[C@H](c3ccc(C#Cc4ccccc4F)cc3)[C@@H]2C1 returned IDE exosite FP -5.5*.
Screening CN(C)C(=O)c1cccc(-c2ccc([C@H]3[C@@H](CO)N4CCCCN(C(=O)C5CCC5)C[C@@H]34)cc2)c1 returned IDE exosite FP 2.9.
Screening COc1cccc(C#Cc2ccc([C@H]3[C@@H](CO)N4C(=O)CN(C(C)=O)C[C@@H]34)cc2)c1 returned IDE exosite FP -5.1*.
COc1ccc(S(=O)(=O)N2CCCCN3[C@@H](CO)[C@H](c4ccc(C5=CCCC5)cc4)[C@@H]3C2)cc1 was read as IDE exosite FP 2.1.
`OC[C@H]1[C@H](c2ccc(-c3ccc(F)cc3)cc2)[C@@H]2CN(Cc3ccncc3)CCCCN12` gave IDE exosite FP 2.9.
COc1cccc(S(=O)(=O)N[C@@H]2CC[C@H](CC(=O)NC3Cc4ccccc4C3)O[C@H]2CO)c1 was read as IDE exosite FP 0.91.
CCCNC(=O)N1CC(=O)N2[C@H](CO)[C@H](c3ccc(-c4ccncc4)cc3)[C@@H]2C1 was read as IDE exosite FP 0.13.
CCS(=O)(=O)N1CC(=O)N2[C@H](CO)[C@@H](c3ccc(-c4cccc(F)c4)cc3)[C@H]2C1 was read as IDE exosite FP 0.17.
For CO[C@H]1CN(C)C(=O)c2ccc(NC(=O)c3cc(C)on3)cc2OC[C@@H](C)NC[C@H]1C the results were IDE exosite FP 1.1.
For COCC(=O)N1CC(=O)N2[C@H](CO)[C@@H](c3ccc(Br)cc3)[C@@H]2C1 the results were IDE exosite FP 0.27.
